This is part of a sample that, as a whole, favours compounds with a hit. Of some 83,000 tested, about 20% had one in any assay.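 Step 1: grow cells in 96-well plates. Step 2: add test compound at a single concentration. Step 3: incubate 48 h. Step 4: record percent growth.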 A number with no mark means an inactive call. The source made the active and inactive calls. How the source made its calls: active means growth percent below 10; inactive means the rest.
How the values were obtained:
Assay in all cases: NCI-60 one-dose screen, 48 h (100 = growth as untreated, 0 = no growth, -100 = all killed)
Details in all cases: 10 µM unless noted
[1] = system: NCI-H23 lung
[2] = system: NCI-H226 lung
[3] = system: NCI-H322M lung
[4] = system: HOP-62 NSCLC
[5] = system: NCI-H460 lung
[6] = system: HOP-92 NSCLC
[7] = system: NCI-H522 lung
[8] = system: A549/ATCC NSCLC
[9] = system: 786-0 renal
[10] = system: COLO 205 colon
[11] = system: DU-145 prostate
[12] = system: K-562 leukemia
[13] = system: MALME-3M melanoma
[14] = system: MDA-MB-231 breast
[15] = system: RXF 393 renal
[16] = system: SF-268 CNS
[17] = system: SF-295 CNS
[18] = system: SF-539 CNS
[19] = system: UACC-257 melanoma
[20] = system: M14 melanoma

SMILES	growth [1]	growth [2]	growth [3]	growth [4]	growth [5]	growth [6]	growth [7]	growth [8]	growth [9]	growth [10]	growth [11]	growth [12]	growth [13]	growth [14]	growth [15]	growth [16]	growth [17]	growth [18]	growth [19]	growth [20]
COc1ccc2nc3cc(Cl)ccc3c(NCCCNCCC(C)O)c2c1 (stereo not given)	-48.8% (active)	-3.4% (active)	-24.8% (active)	-8.19% (active)	-53.5% (active)	-23.7% (active)	-34.3% (active)	-17.6% (active)	-49.5% (active)	-77.7% (active)	-16.2% (active)	-18.1% (active)	-76.1% (active)	-47.5% (active)	-67.6% (active)	-25.9% (active)	-11.9% (active)	-56.9% (active)	-83.9% (active)	-82% (active)
C=C(C)[C@@H]1CC[C@]2(C)[C@H](CC(=O)N[C@H]3[C@@H]4C[C@](C)(C(=O)OC)CC[C@]4(C)CC[C@]32C)[C@@]1(C)CCC#N	92.7%	78.1%	103%	110%	96.8%	69.3%	71.3%	94.2%	107%	86.9%	94.4%	50.3%	86.7%	79.7%	83%	81.2%	81.2%	95.9%	83.7%	86.8%
COc1ccc(-c2cc3cnc4ccccc4c3oc2=O)cc1	94.4%	103%	94.5%	105%	104%	73.5%	97.4%	101%	89%	103%	97.8%	28.1%	97%	88.2%	86.5%	99.7%	96.7%	102%	96.4%	106%
COc1cccc(C2C(C#N)=C(N)Oc3cc(OCCCCCC[P+](c4ccccc4)(c4ccccc4)c4ccccc4)ccc32)c1 (stereo not given)	-23.1% (active)	7.81% (active)	6.6% (active)	-39% (active)	-44.4% (active)	-51.7% (active)	-10.7% (active)	10.2%	-46.3% (active)	-62.5% (active)	1.62% (active)	-21.2% (active)	-73.3% (active)	-54.1% (active)	-63.8% (active)	-38.5% (active)	-41.4% (active)	-58.1% (active)	-21.5% (active)	-49.7% (active)
COc1ccc(S(=O)(=O)Nc2cc(Sc3cccc4cccnc34)c(O)c3ccccc23)cc1	23.7%	41.2%	29.9%	45.8%	4.45% (active)	38.9%	-39% (active)	13.3%	28.5%	-60.2% (active)	19.5%	-7.46% (active)	6.25% (active)	25%	18.8%	11.3%	22.3%	-6.48% (active)	-17% (active)	-13.4% (active)
COc1ccc(CN2CCc3c(Cl)nc(N)nc3C2=O)c(OC)c1	-62.1% [100 µM] (active)	5.05% [100 µM] (active)	14.9% [100 µM]	40% [100 µM]	1.6% [100 µM] (active)	-15.2% [100 µM] (active)	15.7% [100 µM]	35.4% [100 µM]	19.6% [100 µM]	-48.6% [100 µM] (active)	20.8% [100 µM]	14.8% [100 µM]	27.8% [100 µM]	6.36% [100 µM] (active)	-20.2% [100 µM] (active)	-22.4% [100 µM] (active)	41.6% [100 µM]	-25.3% [100 µM] (active)	25.5% [100 µM]	-70.8% [100 µM] (active)
OB(O)c1ccsc1-c1nc2ccc3[nH]ncc3c2c2c1CCCC2	51.6%	72%	49.9%	52.2%	38.9%	65.3%	32.2%	46.7%	48.6%	41.2%	47.3%	55.9%	77.9%	70.3%	19.2%	58.9%	69.6%	45.2%	85.5%	41.4%
O=S(=O)(Nc1ccc(F)cc1)c1ccc(-c2cnc(C3CC3)o2)cc1	42%	63.9%	52.8%	34.7%	15.8%	50.5%	0.0519% (active)	37.8%	38.5%	20.2%	34%	11.9%	46%	49.7%	25.9%	45.5%	30.2%	19.4%	43.4%	12.2%
Cn1cc(-c2nc3c(F)cc4[nH]ncc4c3c3c2CCCC3)c(C(F)F)n1	66.9%	62.2%	66.2%	57.3%	62.3%	8.14% (active)	26.9%	58.1%	63.9%	89.4%	78.7%	26%	77.1%	60.2%	55%	61.7%	64.7%	62.3%	90.5%	53.4%
Cc1nc(-n2[nH]c(=O)ccc2=O)sc1N=Nc1ccccc1	103%	85.3%	97.3%	94.3%	102%	96.6%	103%	104%	94.4%	112%	112%	101%	102%	102%	97.5%	104%	99.3%	99.8%	109%	97.7%
O=C(NNc1ccccc1)c1ncc[nH]1	96.2%	62.6%	82.8%	73%	100%	95.1%	50.8%	64.4%	75.2%	79.7%	55.8%	7.21% (active)	54.1%	81.5%	107%	59.3%	90.2%	48.7%	71.5%	37.4%
COc1ccc(-c2cc(-c3cccnc3)nc3sc4c(Cl)nnnc4c23)cc1OC	91.3%	84.4%	95.3%	98.4%	102%	106%	47.4%	93.6%	109%	42%	94.2%	15.8%	107%	77.9%	104%	96.7%	101%	101%	78.4%	88.6%
COc1cc(N=Nc2ccc(O)c3ncccc23)c2ncccc2c1	50.2%	64.6%	55.9%	42.7%	17.4%	32.4%	15.9%	8.08% (active)	24.3%	52.4%	31%	10.9%	35.5%	37.3%	52.5%	18.3%	67.8%	10.1%	74.4%	25.9%
O=c1c(/C=C/c2ccco2)nnc2sc(Nc3ccc(Cl)cc3)nn12	96.2%	85.4%	83.8%	89%	101%	89.2%	90.8%	101%	103%	114%	111%	97.9%	100%	96.4%	114%	103%	105%	90.6%	104%	101%
COc1ccc(C(c2cc(OC)c(OC)c(OC)c2)n2ccnc2)cc1O (stereo not given)	38.9%	68.7%	48.2%	29.5%	6.11% (active)	25.8%	12.1%	12.8%	20%	-9.99% (active)	12.9%	8% (active)	66.6%	34.8%	-5.38% (active)	39.6%	-3.02% (active)	9.52% (active)	37.8%	0.908% (active)

From PubChem BioAssay (NCI)
